# Laboratory results: PubChem BioAssay (EPA / NIEHS)
# Activity calls are given as the source filed them. Rule for the calls: active = hit-call score of the fitted dose curve at least 0.9, where 1 is the maximum; inactive = score below 0.9.
# Read-out: Matrix Metallopeptidase 1 (MMP1), MMP1 (gene 4312)
# Experiment: BSK_hDFCGF_MMP1: BioMAP Diversity Plus: hDFCGF Assay for Matrix Metallopeptidase 1 (MMP1) Biomarker Activity (AID 2283064)
# Conditions: primary human foreskin fibroblasts; actives raise or lower the signal
# How it was run: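 Primary human foreskin fibroblasts exposed to chemicals for 24 h; MMP1 measured by ELISA. Cytotoxicity tracked by SRB staining in parallel cultures; bidirectional fit relative to DMSO.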
Structure (SMILES),AC50,outcome
On1ccccc1=S,1.35 µM (active),–
O=c1[nH]c2ccc(S(=O)CCN3CCC(Cc4ccc(F)cc4)CC3)cc2o1 (stereo unspecified),–,inactive
O=C(NS(=O)(=O)/C=C/c1ccccc1)c1ccc(F)cc1Cl,–,inactive
COc1ccc(-n2nc(C(F)F)cc2-c2ccc(S(C)=O)cc2)cc1 (stereo unspecified),–,inactive
CCCN(C1CCN(C(=O)C2CCNCC2)CC1)[C@@H]1CCc2ccc(OC)cc2C1,–,inactive
O=C1CCCCCN1,–,inactive
Nc1cccc(N)c1,–,inactive
Fc1ccccc1[C@@H](F)COC1CCC(Nc2ncnc3[nH]ncc23)CC1 (stereo partly specified),–,inactive
CCn1nc(Cc2ccccc2)cc1C1CCN(C[C@H]2C[C@H](N(C)[C@@H](C(=O)O)C(C)C)C[C@@H]2c2cccc(F)c2)CC1,–,inactive
C=CC(=C)CCC=C(C)C,–,inactive
CC(C)(O)c1coc(S(=O)(=O)NC(=O)Nc2c3c(cc4c2CCC4)CCC3)c1,–,inactive
CC(=O)OCCC(C)C,–,inactive
O=C1OC(=O)C2C3C=CC(C3)C12 (stereo unspecified),–,inactive
O=C(O)c1cccc(Oc2ccccc2)c1,–,inactive
CCCCCCCCCCCCCCCO,–,inactive
O=C(CCCCCCCCc1cccnc1)N1CCC(C=C(c2ccccc2)c2ccccc2)CC1,9.34 µM (active),–
COC(=O)c1ccccc1O,–,inactive
O=C(O)c1cccc(N(Cc2cccnc2)c2ccc(OC(F)F)c(OC(F)F)c2)c1,–,inactive
C1=CCCC=CCCC=CCC1,–,inactive
O=C(O)c1cc(N=Nc2ccc(S(=O)(=O)Nc3ccccn3)cc2)ccc1O,–,inactive
CCOc1cccc(-n2cc(C(=O)N3CCN(c4cc(C(=O)O)c5ccccc5c4)CC3)nc2-c2ccc(C)cc2)c1,16.5 µM (active),–
